# Assay results: PubChem BioAssay AID651625 (National Center for Advancing Translational Sciences (NCATS), 2012)
# Activity calls are given as the source filed them.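 How the source made its calls: active means inhibition of at least 60% at a 114 µM dose; inconclusive means inhibition from 30% up to under 60% at that dose; inactive means inhibition under 30% at 114 µM.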
# Biological target: Ubiquitin carboxyl-terminal hydrolase 5 (Homo sapiens) (UniProt P45974)
# Experiment: Inhibitors of USP1/UAF1: SAR in USP5 diubiquitin SDS-PAGE gel assay
# Conditions: USP5 K63 diubiquitin cleavage, 1 h; series mostly up to 114 µM
# Source text: Deubiquitinating enzymes (DUBs) are a class of enzymes that can cleave isopeptide bond formed between the C-terminal carboxylate of ubiquitin and a lysine side-chain amino group on the target protein. Among them, ubiquitin specific proteases (USPs) constitute the largest DUB family. Human USPs are emerging as promising targets for pharmacological intervention because of their connection to a number of human diseases, including prostate, colon and breast cancer (1, 2), pediatric acute lymphoblastic leukemia (3), and familial cylindromatosis (4). The advantage of inhibiting USPs lies in the potential specificity of therapeutic intervention that can lead to better efficacy and reduce nonspecific side effects. In a collaboration between the University of Delaware and the NIH Chemical Genomics Center, a high-throughput screen assay was developed to screen for USP1/UAF1 inhibitors (5). This assay is a selectivity assay that tested for activity in a USP5 diubiquitin SDS-PAGE gel assay and inactivity is the desired outcome for this assay. […]
# The inhibition assay contains 5 nM USP5, 2 microM K63 linked diubiquitin, and inhibitors at varied concentrations (0.08 microM - 114 microM). […] The intensity of the individual diubiquitin and monoubiquitin band was quantified using Quantity One 4.3.1 (Biorad, Hercules, CA). The percentage of the conversion was determined and used to calculate the reaction rate. […]
# Chain of Ubiquitin carboxyl-terminal hydrolase 5 (Homo sapiens) (P45974 whole entry, looked up): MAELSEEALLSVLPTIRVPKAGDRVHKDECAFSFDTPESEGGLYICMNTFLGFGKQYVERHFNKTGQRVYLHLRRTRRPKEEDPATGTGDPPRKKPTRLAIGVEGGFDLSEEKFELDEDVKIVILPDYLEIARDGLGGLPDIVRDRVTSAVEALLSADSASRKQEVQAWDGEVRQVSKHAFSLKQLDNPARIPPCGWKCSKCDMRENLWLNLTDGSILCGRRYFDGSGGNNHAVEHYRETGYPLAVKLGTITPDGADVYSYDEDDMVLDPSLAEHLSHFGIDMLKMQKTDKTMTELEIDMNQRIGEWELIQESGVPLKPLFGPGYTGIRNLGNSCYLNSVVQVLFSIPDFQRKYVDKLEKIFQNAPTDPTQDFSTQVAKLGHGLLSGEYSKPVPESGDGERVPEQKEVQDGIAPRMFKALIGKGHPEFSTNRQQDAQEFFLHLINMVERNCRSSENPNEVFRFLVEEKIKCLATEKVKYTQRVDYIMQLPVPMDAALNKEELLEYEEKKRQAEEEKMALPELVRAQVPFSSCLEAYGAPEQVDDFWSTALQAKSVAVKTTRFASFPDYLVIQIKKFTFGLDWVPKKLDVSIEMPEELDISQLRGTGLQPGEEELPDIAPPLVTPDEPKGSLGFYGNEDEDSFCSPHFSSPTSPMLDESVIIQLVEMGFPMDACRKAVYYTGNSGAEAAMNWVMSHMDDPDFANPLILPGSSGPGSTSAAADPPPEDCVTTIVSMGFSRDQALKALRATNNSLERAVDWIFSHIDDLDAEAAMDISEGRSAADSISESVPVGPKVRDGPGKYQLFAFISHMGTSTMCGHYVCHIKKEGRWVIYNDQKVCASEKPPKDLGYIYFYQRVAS
row,Structure (SMILES),outcome
1,Cc1cnc(-c2ccccc2C(C)C)nc1NCc1ccc(-n2ccnn2)cc1,inactive
